Assay results from PubChem BioAssay.
The source made the active and inactive calls.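 Rule for the calls, unless noted: active = inhibition above 50%, about 3 SD of the validation set; inactive = the rest.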

Tests used:
[1] = inhibitors of CD8+ T cell-vesicle binding, pilot screen, LFA-1/ICAM-1 modulator project, MLPCN validation set, flow cytometry (AID 2523;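 active = response below a set limit, under 55% cells CD8-positive and vesicle-bound, and CD8 cells' 90th-percentile brightness under 279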;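 for vesicle binding response: mean PE anti-B7-1 fluorescence of CD8+ cells relative to row control; 100% = QL9-loaded vesicles with DMSO vehicle in the same plate row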); settings: 2C mouse CD8+ T cells, at 7 µM, stronger effect = lower value; double positive events: measured here: CD8+/vesicle+ event percentage
[2] = biological target: Integrin beta-1 (Homo sapiens) + Integrin alpha-4 (Homo sapiens) (UniProt P13612+P05556); assay: inhibition of HUTS-21 binding to VLA-4, pilot screen, VLA-4 allosteric modulator project, U937 cells, HUTS-21 mAb, flow cytometry, validation set (AID 2674); settings: HUTS-21 LIBS mAb binding, at 6.7 µM, stronger effect = higher value, binding induced by LDV ligand;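 note: antibody binding induced by the VLA-4 ligand LDV present at three times its Kd; 0% = LDV ligand with antibody and no compound and 100% = antibody without LDV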
[3] = superoxide lowering in aged yeast cells, pilot screen, validation compound set (AID 2706;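 active = superoxide response below 65% of plate, a cut near 3 SD across the whole screen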;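 note: yeast exposed to compound for one week at 30 degrees C before staining; 100% = mean of all compound wells on the same plate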); settings: S. cerevisiae aging, superoxide DHE fluorescence; at 10 µM, stronger effect = lower value
[4] = biological target: Beta-adrenergic receptor kinase 1 (Homo sapiens) (UniProt P25098); assay: GRK2 binders displacing RNA aptamer, biochemical, validation, human GRK2, bead flow cytometry (AID 488806;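 active = aptamer binding inhibition above 30%, about 3 SD of noise from non-fluorescent compounds; inactive = inhibition at or below 30%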); settings: bead-bound GRK2, FAM-aptamer displacement, at 10 µM, stronger effect = higher value
[5] = biological target: Beta-2 adrenergic receptor (Homo sapiens) (UniProt P07550); assay: beta2AR agonists driving receptor internalization, pilot screen, cell-based, FAP fluorogen, flow cytometry, validation set (AID 504459;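 active = percent response above 42, roughly 3 SD of non-fluorescent test compounds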;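 note: agonist-driven loss of surface beta2AR via internalization measured by FAP dye flow cytometry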); settings: Am2.2-beta2AR cells, FAP surface receptor flow cytometry; at 10 µM; stronger effect = higher value
[6] = biological target: AP-2 complex subunit beta (Homo sapiens) (UniProt P63010); assay: inhibitors of arrestin peptide binding to AP2, pilot screen, biochemical, validation set, GST-AP2 beads, flow cytometry (AID 504541;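 active = inhibition above 54%, about 3 SD of non-fluorescent compounds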;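 note: AP2 carries R879A mutation and is captured from E. coli lysate; bead-bound FITC arrestin peptide fluorescence measuring arrestin peptide binding to AP2; 0% = DMSO wells and 100% = excess unlabeled arrestin peptide control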); settings: FITC arrestin peptide, at 10 µM, stronger effect = higher value, AP2 beta2 appendage fragment, R879A mutant
[7] = yeast V-ATPase proton transport modulators, S. cerevisiae, pHLuorin, HTS validation (AID 504600; in the data active = response above about 15%;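 note: plate controls were DMSO for no effect and reference compound for full effect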); settings: S. cerevisiae pHLuorin cytosolic pH, at 10 µM, stronger effect = higher value
[8] = test system: anti-desmoglein-3 scFv antibody binding to human DSG3; assay: inhibitors of anti-DSG3 scFv binding to DSG3, pilot screen, biochemical, validation compound set, bead-based, flow cytometry (AID 588368;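 active = binding below the plate cutoff, the plate median minus 3 SD, with a reading above zero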;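 note: signal is the median channel fluorescence of bead-bound GFP antibody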); settings: Protein G beads, DSG3-Fc, scFv-GFP binding, at 10 µM, stronger effect = lower value
[9] = inhibitors of fungal efflux pumps CDR1, CDR2, MDR1, pilot screen, validation compound set, multiplex, phenotypic (AID 588506;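 active = efflux inhibition above 0.42, the validation set average plus 4 SD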;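 note: Nile Red retained in cells so higher fluorescence means more efflux inhibition; 0 = negative control wells and 1 = enniatin B 25 µM full block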); settings: S. cerevisiae pump-expressing triplex, Nile Red efflux flow cytometry; at 10 µM; stronger effect = higher value; the pumps come from Candida albicans
[10] = biological target: ATP-binding cassette sub-family B member 6 (Homo sapiens) (UniProt Q9NP58); assay: ABCB6 transporter inhibitors, pilot screen, K562-ABCB6 cells, flow cytometry, validation set (AID 588550;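 active = inhibition above the screen-wide mean plus 3 SD, about 51%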;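 note: 0% = DMSO wells and 100% = benzethonium chloride 70 µM positive control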); settings: K562-ABCB6 porphyrin accumulation, 1 h, at 10 µM, stronger effect = higher value
[11] = promoters of myeloid differentiation in arrested cells, primary screen, cell-based, GFP/MAC1 double positive, flow cytometry, validation set (AID 588685;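 active = differentiation response of at least 50%, scaled between solvent and reference control, from cells with both markers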;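 note: compound exposure lasts four days before antibody staining and flow analysis; 0% = DMSO wells and 100% = 5 µM fulvestrant positive control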); settings: ER-HoxA9 marrow cells, stronger effect = higher value, normalized: vehicle 0, fulvestrant 100
[12] = RPL19A-GFP modulators, yeast TOR pathway, confirmation, cell-based, S. cerevisiae, flow cytometry, cherry picks, mother/daughter gates (AID 2270;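 active = GFP response below 50% of the DMSO control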); settings: S. cerevisiae RPL19A-GFP strain, 3 h, at 10 µM, stronger effect = lower value, 100 = same GFP as DMSO wells
[13] = LAP4-GFP expression modulators in yeast, confirmation, cell-based, cherry picks, flow cytometry, mother/daughter gates (AID 2271;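 active = GFP response above 150% of the DMSO control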;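 note: ratio of sample to DMSO plate mean so 100% equals DMSO level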); settings: S. cerevisiae LAP4-GFP strain, 3 h, at 10 µM, stronger effect = higher value, 100 means same as DMSO control
[14] = modulators of MEP2-GFP levels in yeast, confirmation, S. cerevisiae, flow cytometry GFP, cherry picks (AID 2272;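 active = GFP response above 150% of the DMSO control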;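 note: ratio of well signal to plate DMSO mean so 100% equals DMSO level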); settings: S. cerevisiae MEP2-GFP strain, 3 h, at 10 µM, stronger effect = higher value
[15] = AGP1-GFP expression modulators, hit retest, confirmation, cell-based, flow cytometry, S. cerevisiae, cherry picks (AID 2273;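 active = GFP response above 150% of the DMSO level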;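 note: median GFP channel fluorescence over the whole cell population gate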); settings: S. cerevisiae AGP1-GFP strain, 3 h, at 10 µM
[16] = modulators of CIT2-GFP expression in yeast, confirmation, S. cerevisiae, GFP fusion, cherry picks, mother/daughter gates (AID 2274;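 active = GFP response above 150% of the DMSO level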); settings: S. cerevisiae CIT2-GFP strain, flow cytometry, 3 h; at 10 µM; stronger effect = higher value

Beta-2 adrenergic receptor (Homo sapiens), sequence (P07550 whole entry, looked up): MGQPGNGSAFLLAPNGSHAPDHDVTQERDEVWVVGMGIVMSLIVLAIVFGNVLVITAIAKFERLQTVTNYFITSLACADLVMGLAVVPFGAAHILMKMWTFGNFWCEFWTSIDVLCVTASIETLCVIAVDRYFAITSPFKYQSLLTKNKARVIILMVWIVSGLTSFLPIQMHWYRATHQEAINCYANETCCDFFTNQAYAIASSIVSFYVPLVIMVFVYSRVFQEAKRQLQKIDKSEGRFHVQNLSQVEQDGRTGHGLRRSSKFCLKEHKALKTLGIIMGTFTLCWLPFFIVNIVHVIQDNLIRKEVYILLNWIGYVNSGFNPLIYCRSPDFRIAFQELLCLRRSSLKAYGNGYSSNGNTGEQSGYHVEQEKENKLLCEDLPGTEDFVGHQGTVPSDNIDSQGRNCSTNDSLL
Beta-adrenergic receptor kinase 1 (Homo sapiens), sequence (P25098 whole entry, looked up): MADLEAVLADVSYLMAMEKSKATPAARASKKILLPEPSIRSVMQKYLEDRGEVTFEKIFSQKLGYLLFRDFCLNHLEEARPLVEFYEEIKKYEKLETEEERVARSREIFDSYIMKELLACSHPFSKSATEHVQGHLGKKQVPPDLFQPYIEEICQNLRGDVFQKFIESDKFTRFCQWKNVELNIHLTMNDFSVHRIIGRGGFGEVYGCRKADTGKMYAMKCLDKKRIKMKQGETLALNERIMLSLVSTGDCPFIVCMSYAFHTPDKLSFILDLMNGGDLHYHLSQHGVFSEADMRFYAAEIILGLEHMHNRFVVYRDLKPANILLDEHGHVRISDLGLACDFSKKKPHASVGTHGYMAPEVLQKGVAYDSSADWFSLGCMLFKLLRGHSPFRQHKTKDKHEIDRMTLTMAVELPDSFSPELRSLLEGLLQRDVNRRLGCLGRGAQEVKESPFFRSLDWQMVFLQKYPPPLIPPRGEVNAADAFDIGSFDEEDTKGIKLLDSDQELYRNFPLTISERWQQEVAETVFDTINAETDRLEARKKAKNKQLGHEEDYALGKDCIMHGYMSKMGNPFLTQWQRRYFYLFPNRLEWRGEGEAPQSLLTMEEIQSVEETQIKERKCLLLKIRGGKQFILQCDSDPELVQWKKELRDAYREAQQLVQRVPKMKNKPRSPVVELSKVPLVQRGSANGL
Integrin beta-1 (Homo sapiens) + Integrin alpha-4 (Homo sapiens), sequence (P05556 whole entry, looked up): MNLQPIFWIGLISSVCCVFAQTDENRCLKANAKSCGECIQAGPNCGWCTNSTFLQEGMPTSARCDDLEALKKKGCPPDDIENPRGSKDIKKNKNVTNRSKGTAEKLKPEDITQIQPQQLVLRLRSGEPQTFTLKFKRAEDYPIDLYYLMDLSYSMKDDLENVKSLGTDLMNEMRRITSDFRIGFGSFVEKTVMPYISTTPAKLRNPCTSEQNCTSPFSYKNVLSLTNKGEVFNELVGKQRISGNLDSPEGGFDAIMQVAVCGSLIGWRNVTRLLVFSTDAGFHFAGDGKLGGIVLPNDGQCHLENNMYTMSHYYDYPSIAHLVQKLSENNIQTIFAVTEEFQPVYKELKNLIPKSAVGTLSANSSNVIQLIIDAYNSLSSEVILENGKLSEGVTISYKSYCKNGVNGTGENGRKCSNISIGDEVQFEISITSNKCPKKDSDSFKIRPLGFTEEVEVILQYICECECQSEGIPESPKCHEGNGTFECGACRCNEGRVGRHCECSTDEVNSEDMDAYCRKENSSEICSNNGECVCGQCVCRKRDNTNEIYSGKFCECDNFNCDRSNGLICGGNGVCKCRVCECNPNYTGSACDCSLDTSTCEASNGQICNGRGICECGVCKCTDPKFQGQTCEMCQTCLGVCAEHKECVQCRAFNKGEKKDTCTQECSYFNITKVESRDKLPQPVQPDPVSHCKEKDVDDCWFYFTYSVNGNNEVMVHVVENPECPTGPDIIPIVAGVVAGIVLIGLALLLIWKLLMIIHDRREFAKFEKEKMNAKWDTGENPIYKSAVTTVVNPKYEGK
Integrin beta-1 (Homo sapiens) + Integrin alpha-4 (Homo sapiens), sequence (P13612 whole entry, looked up): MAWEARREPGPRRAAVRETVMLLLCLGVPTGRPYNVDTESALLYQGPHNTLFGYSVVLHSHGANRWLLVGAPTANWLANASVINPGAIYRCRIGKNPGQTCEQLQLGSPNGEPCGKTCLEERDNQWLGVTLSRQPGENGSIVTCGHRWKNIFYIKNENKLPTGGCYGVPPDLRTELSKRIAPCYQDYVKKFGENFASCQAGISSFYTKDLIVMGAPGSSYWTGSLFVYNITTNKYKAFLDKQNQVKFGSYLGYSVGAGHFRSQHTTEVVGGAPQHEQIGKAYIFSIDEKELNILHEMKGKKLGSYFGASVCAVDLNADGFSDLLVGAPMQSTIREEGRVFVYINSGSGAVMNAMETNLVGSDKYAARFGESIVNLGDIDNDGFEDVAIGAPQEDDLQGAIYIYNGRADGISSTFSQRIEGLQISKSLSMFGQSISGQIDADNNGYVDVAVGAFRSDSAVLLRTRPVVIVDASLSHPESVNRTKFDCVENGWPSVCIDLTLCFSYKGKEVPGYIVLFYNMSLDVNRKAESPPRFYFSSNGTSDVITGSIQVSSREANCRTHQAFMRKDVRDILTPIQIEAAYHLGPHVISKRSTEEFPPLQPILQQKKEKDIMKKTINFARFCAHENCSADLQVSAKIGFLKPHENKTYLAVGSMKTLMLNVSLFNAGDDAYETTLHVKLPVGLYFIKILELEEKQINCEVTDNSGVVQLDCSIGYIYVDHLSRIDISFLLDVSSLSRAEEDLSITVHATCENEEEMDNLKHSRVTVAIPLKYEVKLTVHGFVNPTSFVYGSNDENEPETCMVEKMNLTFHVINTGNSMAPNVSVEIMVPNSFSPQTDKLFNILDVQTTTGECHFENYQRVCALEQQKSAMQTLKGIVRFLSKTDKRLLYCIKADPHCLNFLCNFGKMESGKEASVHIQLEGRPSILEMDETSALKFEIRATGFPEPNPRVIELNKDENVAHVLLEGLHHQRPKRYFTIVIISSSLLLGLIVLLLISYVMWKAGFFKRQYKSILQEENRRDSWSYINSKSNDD
ATP-binding cassette sub-family B member 6 (Homo sapiens), sequence (Q9NP58 whole entry, looked up): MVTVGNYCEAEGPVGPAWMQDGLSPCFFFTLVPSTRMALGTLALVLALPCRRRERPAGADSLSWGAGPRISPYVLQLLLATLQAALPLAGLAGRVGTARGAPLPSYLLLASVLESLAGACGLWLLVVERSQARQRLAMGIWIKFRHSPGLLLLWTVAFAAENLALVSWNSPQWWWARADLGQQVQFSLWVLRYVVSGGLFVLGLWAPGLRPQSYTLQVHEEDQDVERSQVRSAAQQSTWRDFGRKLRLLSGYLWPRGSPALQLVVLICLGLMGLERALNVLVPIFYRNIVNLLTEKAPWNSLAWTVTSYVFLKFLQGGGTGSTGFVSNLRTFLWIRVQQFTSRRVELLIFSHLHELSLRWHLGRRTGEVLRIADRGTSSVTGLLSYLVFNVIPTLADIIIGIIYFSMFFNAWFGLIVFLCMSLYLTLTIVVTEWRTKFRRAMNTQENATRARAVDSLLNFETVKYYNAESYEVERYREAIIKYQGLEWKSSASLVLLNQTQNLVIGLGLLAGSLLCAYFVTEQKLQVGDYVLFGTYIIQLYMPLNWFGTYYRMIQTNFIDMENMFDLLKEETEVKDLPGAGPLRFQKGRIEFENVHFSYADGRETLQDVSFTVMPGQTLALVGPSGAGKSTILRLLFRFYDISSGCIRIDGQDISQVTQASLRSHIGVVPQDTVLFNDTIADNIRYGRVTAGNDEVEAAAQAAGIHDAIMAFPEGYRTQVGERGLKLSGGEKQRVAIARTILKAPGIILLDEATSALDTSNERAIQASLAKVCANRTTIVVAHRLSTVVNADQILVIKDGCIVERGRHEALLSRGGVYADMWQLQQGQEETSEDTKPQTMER
AP-2 complex subunit beta (Homo sapiens), sequence (P63010 whole entry, looked up, the tested form may be a part, one chain of several): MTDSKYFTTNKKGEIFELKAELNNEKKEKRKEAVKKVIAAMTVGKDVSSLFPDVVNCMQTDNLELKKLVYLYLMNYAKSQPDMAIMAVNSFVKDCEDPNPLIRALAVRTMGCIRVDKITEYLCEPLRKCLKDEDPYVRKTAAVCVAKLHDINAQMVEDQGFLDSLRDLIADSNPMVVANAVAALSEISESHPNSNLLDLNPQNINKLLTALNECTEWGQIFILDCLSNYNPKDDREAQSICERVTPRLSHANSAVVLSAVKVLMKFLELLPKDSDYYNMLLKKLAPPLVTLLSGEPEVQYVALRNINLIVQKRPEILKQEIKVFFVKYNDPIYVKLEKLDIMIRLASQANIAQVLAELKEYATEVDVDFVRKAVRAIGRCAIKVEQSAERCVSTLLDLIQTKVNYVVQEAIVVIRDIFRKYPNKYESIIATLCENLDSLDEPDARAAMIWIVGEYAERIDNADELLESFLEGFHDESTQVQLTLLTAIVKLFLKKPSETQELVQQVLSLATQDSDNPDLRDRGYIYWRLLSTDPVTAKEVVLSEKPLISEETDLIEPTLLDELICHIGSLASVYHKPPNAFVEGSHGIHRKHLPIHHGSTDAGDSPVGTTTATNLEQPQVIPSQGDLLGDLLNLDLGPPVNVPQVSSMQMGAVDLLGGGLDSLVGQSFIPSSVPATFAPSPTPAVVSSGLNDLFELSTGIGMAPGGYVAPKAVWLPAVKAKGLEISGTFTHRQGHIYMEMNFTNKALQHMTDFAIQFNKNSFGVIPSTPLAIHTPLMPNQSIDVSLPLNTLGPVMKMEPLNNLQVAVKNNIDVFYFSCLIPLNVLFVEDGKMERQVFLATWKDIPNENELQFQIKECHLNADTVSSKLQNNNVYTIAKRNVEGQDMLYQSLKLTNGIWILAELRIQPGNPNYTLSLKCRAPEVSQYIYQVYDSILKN

CC(=O)NCCCC(=O)NC(CCC(=O)OCc1ccccc1)C(=O)OCc1ccccc1 (stereo not given)
inactive: vesicle binding response [1] 425% | inhibition [2] 5.03% | superoxide response (% of plate) [3] 86.7% | aptamer binding inhibition [4] 1% | response [5] 6.65% | inhibition [6] -8.67% | response [7] -0.06% | binding (% of control) [8] 96.8% | efflux inhibition (fraction of control) [9] 0.4 | inhibition [10] 2% | differentiation response [11] 34.4%
72.6%: double positive events [1]

CC(=O)/C=C/c1ccc(C)o1
62.2%: double positive events [1]
active: efflux inhibition (fraction of control) [9] 0.51
inactive: vesicle binding response [1] 175% | inhibition [2] 5.03% | superoxide response (% of plate) [3] 95.6% | aptamer binding inhibition [4] -4% | response [5] 14.7% | inhibition [6] 15.9% | response [7] 0.22% | binding (% of control) [8] 102% | inhibition [10] 3% | differentiation response [11] 28%

CCN(Cc1cnn(C)c1)Cc1nc(C(c2ccccc2)c2ccccc2)no1
inactive: vesicle binding response [1] 168% | inhibition [2] 7.4% | superoxide response (% of plate) [3] 120% | aptamer binding inhibition [4] -5% | response [5] -21.6% | inhibition [6] -13.6% | response [7] -8.11% | binding (% of control) [8] 98.8% | efflux inhibition (fraction of control) [9] -0.04 | inhibition [10] 1% | differentiation response [11] 16.7%
61.8%: double positive events [1]

Cc1nc2ccc(Br)cn2c1NC(C)(C)C
inactive: GFP response vs DMSO [12] 98.4% | GFP response relative to DMSO [13] 96.2% | GFP response vs DMSO [14] 100% | GFP response, % of DMSO [15] 97.6% | GFP response, % of DMSO [16] 102%

C=CCc1ccc(OCC(O)COc2ccc(CC=C)cc2OC)c(OC)c1
58.6%: double positive events [1]
inactive: vesicle binding response [1] 140% | inhibition [2] 7.76% | superoxide response (% of plate) [3] 104% | aptamer binding inhibition [4] -1% | response [5] 7.14% | inhibition [6] 3.97% | response [7] 2.47% | binding (% of control) [8] 104% | efflux inhibition (fraction of control) [9] 0.4 | inhibition [10] 4%
active: differentiation response [11] 50.4%

O=C(Nc1ccccc1)c1ccccc1CCc1ccccc1
inactive: vesicle binding response [1] 167% | inhibition [2] 6.95% | superoxide response (% of plate) [3] 90.9% | aptamer binding inhibition [4] 5% | inhibition [6] 9.22% | response [7] -1.57% | binding (% of control) [8] 95.3% | efflux inhibition (fraction of control) [9] -0.12 | inhibition [10] 0% | differentiation response [11] -0.18%
61.3%: double positive events [1]
active: response [5] 46.6%

Cn1cc(CN(CCO)Cc2cccs2)c(-c2cccc(Cl)c2)n1
55.3%: double positive events [1]
inactive: vesicle binding response [1] 159% | inhibition [2] -1.79% | superoxide response (% of plate) [3] 92.3% | aptamer binding inhibition [4] 3% | response [5] 32.8% | inhibition [6] -0.41% | response [7] 1.36% | binding (% of control) [8] 99.3% | efflux inhibition (fraction of control) [9] -0.06 | inhibition [10] 5% | differentiation response [11] -8.8%

COc1ccc(/C=C\C(=O)c2c(O)ccc3c(C)cc(=O)oc23)cc1OC
active: inhibition [6] 60.6%
inactive: vesicle binding response [1] 182% | inhibition [2] 14.2% | superoxide response (% of plate) [3] 94.3% | aptamer binding inhibition [4] 1% | response [5] 16.8% | response [7] -0.16% | binding (% of control) [8] 106% | efflux inhibition (fraction of control) [9] 0.29 | inhibition [10] -4% | differentiation response [11] -1.05%
60.8%: double positive events [1]

Fc1ccc(C2Nc3cccc4cccc(c34)N2)cc1
inactive: GFP response vs DMSO [12] 98.2% | GFP response relative to DMSO [13] 106% | GFP response vs DMSO [14] 97.8% | GFP response, % of DMSO [15] 95.4% | GFP response, % of DMSO [16] 97.8%

NC(=O)N1c2ccccc2C=Cc2ccccc21
inactive: vesicle binding response [1] 120% | inhibition [2] 5.61% | superoxide response (% of plate) [3] 112% | aptamer binding inhibition [4] 3% | response [5] 13.8% | inhibition [6] 1.72% | response [7] -12.4% | binding (% of control) [8] 98.5% | efflux inhibition (fraction of control) [9] -0.07 | inhibition [10] 11% | differentiation response [11] -3.11%
56%: double positive events [1]

O=C1CCCCCN1Cc1ccccc1
inactive: vesicle binding response [1] 208% | inhibition [2] 3.67% | superoxide response (% of plate) [3] 97.2% | aptamer binding inhibition [4] 7% | response [5] -1.56% | inhibition [6] -4.78% | response [7] 5.84% | binding (% of control) [8] 101% | efflux inhibition (fraction of control) [9] -0.24 | inhibition [10] 5% | differentiation response [11] 8.8%
62.4%: double positive events [1]

COc1ccc(CCn2c(C)cc3c(c2=O)C(c2ccncc2)C(C#N)=C(N)O3)cc1OC (stereo not given)
59.3%: double positive events [1]
inactive: vesicle binding response [1] 179% | inhibition [2] -1.79% | superoxide response (% of plate) [3] 102% | aptamer binding inhibition [4] 6% | response [5] 10.6% | inhibition [6] -6.51% | response [7] 0.22% | binding (% of control) [8] 101% | efflux inhibition (fraction of control) [9] -0.13 | inhibition [10] 6% | differentiation response [11] 12%
